Laboratory results reported in the supplement of paper PMC11732987, “Enantioselective OTUD7B fragment discovery through chemoproteomics screening and high-throughput optimisation” (Communications Chemistry, 2025).

Assays:
Assay in all cases: log2 ratio of Biotin-Ahx-Ub-VS probe labelling (fragment/DMSO); higher = less target engagement (more negative = stronger competition), active = hit call of the paper (q ≤ 0.05, log2 ratio ≤ -1)
Details in all cases: compound concentration: 200 uM; treatment time: 3 h
USP42 = molecular target: T1, USP42 (UniProt Q9H9J4)
T1 sequence (whole entry): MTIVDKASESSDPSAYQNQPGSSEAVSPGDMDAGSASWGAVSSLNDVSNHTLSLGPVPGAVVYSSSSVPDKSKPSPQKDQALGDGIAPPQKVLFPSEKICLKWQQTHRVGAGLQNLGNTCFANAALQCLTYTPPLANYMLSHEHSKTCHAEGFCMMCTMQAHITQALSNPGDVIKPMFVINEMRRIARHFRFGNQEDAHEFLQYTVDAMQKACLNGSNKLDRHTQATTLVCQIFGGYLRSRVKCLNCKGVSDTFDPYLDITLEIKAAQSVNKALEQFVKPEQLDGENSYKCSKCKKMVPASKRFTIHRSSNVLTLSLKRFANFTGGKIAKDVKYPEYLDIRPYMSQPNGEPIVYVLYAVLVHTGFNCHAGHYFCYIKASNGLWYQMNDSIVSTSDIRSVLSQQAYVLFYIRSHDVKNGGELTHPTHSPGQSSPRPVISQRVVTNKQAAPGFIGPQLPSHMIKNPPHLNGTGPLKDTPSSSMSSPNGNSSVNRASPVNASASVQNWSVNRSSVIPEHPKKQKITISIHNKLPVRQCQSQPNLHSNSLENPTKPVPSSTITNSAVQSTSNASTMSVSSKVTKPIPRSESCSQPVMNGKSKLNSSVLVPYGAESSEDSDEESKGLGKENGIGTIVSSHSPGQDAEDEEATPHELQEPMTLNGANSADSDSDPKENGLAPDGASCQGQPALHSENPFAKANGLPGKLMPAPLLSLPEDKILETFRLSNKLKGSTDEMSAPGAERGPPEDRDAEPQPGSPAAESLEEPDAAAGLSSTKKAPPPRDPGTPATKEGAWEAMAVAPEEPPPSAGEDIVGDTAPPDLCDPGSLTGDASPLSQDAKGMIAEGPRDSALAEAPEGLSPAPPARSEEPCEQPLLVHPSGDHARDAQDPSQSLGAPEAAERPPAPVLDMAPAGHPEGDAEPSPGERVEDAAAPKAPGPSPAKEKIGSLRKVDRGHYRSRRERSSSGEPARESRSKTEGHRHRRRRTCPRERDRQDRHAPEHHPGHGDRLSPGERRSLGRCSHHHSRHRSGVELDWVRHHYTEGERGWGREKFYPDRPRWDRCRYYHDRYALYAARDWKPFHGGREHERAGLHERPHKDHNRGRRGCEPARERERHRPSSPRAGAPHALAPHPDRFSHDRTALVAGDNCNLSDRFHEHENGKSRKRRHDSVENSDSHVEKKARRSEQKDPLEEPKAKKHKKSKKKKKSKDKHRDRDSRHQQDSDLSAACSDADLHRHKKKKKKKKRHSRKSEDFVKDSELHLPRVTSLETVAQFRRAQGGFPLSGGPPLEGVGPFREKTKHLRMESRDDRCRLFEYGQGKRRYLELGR
In short: (§1)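 Using Biotin-Ahx-Ub-VS at 0.5 µM final for 1 h, DUBs were labelled in HEK293T lysate (495 µg per sample) that had first been treated in triplicate with fragment at 200 µM or vehicle for 3 h. NeutrAvidin enrichment, LysC and trypsin digestion and diaPASEF LC-MS/MS followed. Spectronaut label-free quantities were global-median-normalised. Values are average log2 fragment/vehicle ratios by unpaired t-test, using proteins with ≥2 unique peptides.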

USP46 = USP46 (UniProt P62068)
In short: as §1

USP47 = molecular target: T2, USP47 (UniProt Q96K76)
T2 sequence (whole entry): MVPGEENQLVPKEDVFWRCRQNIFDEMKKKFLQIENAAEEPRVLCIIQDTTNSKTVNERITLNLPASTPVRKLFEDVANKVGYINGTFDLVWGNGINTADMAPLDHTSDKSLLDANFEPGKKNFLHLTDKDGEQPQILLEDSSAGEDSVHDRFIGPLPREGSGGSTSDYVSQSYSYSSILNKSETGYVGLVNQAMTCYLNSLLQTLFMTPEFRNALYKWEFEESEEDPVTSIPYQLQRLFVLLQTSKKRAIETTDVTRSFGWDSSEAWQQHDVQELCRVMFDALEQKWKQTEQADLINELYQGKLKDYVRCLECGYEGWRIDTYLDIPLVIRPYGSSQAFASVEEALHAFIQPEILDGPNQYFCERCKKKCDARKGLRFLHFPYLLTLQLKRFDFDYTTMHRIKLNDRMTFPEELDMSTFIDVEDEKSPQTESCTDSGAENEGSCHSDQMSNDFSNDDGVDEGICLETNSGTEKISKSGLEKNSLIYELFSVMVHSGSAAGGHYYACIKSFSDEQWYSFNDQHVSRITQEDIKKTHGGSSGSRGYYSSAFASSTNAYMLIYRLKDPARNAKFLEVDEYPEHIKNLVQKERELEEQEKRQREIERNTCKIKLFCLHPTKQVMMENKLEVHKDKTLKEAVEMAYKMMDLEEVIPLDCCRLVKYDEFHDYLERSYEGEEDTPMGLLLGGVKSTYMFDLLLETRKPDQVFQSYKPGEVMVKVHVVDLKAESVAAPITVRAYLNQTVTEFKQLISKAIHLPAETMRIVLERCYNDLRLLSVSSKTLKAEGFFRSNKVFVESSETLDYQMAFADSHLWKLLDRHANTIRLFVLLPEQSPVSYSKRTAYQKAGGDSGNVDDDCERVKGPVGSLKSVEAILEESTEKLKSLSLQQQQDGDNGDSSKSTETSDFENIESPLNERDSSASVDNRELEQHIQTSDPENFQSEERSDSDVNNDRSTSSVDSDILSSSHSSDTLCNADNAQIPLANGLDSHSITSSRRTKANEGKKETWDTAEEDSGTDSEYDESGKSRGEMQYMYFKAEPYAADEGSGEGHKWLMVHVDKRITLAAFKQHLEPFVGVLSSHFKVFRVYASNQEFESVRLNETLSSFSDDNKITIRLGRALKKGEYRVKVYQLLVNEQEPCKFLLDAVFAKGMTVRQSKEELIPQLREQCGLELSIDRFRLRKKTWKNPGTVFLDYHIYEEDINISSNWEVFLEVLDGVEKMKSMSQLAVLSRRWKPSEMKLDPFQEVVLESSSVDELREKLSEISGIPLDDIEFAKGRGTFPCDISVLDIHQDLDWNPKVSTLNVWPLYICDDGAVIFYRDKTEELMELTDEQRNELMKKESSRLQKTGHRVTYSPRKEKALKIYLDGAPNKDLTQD
In short: as §1

USP48 = molecular target: T3, USP48 (UniProt Q86UV5)
T3 sequence (whole entry): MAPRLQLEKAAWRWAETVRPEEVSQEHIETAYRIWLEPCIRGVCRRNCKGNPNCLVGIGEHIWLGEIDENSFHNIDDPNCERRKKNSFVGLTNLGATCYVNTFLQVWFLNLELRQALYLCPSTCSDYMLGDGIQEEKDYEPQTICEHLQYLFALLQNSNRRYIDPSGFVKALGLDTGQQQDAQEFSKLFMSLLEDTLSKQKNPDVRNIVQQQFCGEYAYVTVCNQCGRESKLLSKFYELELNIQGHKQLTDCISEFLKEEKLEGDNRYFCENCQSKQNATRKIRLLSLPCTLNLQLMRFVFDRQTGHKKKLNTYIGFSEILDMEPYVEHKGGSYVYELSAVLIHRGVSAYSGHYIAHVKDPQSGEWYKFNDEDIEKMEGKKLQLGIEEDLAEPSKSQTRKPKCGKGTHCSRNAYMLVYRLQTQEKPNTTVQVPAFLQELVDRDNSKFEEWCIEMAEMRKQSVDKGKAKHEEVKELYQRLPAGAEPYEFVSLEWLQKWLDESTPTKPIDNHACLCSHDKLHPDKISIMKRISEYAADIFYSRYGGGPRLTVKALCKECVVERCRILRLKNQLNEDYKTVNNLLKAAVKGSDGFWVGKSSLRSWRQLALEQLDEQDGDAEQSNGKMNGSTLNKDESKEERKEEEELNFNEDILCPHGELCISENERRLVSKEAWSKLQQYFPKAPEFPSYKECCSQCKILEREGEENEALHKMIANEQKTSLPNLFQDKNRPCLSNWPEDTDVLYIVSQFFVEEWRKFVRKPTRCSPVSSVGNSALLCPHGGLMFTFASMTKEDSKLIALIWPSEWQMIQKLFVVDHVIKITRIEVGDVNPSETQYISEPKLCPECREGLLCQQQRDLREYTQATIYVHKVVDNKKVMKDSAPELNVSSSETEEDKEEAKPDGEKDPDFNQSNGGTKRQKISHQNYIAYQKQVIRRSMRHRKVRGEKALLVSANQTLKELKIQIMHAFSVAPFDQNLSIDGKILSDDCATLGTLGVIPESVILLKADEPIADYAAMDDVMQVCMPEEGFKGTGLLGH
In short: as §1

USP5 = molecular target: T4, USP5 (UniProt P45974)
T4 sequence (whole entry): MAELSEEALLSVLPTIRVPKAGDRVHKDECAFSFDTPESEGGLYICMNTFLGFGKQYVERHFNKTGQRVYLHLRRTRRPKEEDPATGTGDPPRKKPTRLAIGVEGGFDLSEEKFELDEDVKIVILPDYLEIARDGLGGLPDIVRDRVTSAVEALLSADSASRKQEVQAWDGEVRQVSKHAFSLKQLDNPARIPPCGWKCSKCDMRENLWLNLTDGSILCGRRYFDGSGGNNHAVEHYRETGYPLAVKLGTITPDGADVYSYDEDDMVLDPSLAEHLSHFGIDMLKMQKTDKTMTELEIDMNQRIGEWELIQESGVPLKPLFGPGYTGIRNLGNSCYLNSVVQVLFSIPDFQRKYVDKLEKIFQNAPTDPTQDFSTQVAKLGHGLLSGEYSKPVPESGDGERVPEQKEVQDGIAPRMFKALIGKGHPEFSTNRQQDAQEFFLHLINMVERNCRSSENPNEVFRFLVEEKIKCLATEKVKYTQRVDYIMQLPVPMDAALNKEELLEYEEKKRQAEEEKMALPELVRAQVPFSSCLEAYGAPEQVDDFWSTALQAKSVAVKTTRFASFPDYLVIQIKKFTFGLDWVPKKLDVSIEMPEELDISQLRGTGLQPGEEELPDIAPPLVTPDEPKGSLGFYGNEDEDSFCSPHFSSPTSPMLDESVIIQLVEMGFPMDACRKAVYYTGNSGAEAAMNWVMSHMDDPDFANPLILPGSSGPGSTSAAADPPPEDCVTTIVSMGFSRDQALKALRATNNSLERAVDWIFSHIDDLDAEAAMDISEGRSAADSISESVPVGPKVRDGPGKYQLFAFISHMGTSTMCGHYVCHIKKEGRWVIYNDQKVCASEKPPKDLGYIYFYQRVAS
In short: as §1

USP54 = USP54 (UniProt Q70EL1)
In short: as §1

USP7 = USP7 (UniProt Q93009)
In short: as §1

USP8 = molecular target: T5, USP8 (UniProt P40818)
T5 sequence (whole entry): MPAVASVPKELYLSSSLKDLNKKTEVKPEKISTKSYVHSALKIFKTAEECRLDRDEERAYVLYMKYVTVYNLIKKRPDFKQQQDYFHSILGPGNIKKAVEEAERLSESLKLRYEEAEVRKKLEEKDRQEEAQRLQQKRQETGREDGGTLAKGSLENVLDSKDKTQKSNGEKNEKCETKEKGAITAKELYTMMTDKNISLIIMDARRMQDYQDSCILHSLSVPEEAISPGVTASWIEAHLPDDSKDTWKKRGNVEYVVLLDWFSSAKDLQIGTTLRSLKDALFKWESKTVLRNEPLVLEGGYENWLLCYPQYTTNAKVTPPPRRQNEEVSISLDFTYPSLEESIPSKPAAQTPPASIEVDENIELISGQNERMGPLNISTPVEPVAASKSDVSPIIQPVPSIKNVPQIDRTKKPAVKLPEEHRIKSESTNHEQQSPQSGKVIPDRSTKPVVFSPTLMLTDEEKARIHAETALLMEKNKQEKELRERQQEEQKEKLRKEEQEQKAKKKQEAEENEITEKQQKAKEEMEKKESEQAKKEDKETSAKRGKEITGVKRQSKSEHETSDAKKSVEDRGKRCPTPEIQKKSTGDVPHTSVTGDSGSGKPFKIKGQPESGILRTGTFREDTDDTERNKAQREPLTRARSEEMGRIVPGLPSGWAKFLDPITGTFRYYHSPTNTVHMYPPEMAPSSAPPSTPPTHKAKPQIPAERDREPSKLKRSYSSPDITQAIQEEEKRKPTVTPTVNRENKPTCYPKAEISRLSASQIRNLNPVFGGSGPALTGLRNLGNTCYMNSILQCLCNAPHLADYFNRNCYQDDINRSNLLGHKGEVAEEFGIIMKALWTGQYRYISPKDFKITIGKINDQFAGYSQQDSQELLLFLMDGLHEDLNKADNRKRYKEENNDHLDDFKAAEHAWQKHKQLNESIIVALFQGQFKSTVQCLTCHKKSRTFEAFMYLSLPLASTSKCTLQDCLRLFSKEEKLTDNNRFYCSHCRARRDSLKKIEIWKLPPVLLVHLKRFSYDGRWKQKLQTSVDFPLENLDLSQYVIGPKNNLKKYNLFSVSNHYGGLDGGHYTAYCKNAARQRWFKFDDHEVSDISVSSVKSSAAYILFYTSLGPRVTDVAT
In short: as §1

Measured: log2 ratio of Biotin-Ahx-Ub-VS probe labelling

Chain of USP7 (Q93009 whole entry, looked up): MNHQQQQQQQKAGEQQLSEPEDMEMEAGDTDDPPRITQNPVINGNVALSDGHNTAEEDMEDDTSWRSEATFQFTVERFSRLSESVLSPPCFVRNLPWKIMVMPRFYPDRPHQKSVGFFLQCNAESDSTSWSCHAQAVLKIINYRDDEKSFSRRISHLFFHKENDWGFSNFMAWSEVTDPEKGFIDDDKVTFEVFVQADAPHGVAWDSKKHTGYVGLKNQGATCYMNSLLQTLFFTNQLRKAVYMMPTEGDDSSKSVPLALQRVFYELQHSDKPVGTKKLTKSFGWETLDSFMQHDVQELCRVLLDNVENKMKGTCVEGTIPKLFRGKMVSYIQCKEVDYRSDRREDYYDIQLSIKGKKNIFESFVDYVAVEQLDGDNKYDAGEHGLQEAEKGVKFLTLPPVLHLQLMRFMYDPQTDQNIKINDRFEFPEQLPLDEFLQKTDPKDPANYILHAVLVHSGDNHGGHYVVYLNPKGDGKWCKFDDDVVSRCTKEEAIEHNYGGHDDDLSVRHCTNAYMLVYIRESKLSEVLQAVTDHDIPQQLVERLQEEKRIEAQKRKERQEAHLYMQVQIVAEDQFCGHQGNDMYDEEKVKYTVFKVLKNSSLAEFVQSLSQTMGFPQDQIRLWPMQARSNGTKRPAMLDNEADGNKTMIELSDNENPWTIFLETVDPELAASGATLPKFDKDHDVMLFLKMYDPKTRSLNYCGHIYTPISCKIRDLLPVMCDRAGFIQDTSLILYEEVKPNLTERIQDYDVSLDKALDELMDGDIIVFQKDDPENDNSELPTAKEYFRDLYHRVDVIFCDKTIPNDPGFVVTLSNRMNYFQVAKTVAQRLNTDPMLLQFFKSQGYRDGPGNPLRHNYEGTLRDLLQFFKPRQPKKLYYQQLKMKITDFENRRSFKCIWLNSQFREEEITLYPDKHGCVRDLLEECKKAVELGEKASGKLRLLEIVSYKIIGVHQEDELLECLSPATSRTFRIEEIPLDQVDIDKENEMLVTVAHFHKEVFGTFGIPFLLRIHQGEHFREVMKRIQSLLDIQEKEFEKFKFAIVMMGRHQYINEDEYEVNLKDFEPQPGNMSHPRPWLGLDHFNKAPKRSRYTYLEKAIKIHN
Chain of USP46 (P62068 whole entry): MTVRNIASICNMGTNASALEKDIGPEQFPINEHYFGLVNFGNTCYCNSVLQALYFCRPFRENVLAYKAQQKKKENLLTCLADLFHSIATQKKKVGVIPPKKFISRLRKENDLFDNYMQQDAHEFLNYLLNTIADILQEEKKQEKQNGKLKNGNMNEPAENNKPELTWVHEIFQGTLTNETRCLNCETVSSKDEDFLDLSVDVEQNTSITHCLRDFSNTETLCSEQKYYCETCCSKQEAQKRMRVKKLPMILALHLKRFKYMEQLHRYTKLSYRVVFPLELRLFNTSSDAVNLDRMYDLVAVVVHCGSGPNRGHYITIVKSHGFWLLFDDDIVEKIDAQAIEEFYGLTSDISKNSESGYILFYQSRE
Chain of USP54 (Q70EL1 whole entry): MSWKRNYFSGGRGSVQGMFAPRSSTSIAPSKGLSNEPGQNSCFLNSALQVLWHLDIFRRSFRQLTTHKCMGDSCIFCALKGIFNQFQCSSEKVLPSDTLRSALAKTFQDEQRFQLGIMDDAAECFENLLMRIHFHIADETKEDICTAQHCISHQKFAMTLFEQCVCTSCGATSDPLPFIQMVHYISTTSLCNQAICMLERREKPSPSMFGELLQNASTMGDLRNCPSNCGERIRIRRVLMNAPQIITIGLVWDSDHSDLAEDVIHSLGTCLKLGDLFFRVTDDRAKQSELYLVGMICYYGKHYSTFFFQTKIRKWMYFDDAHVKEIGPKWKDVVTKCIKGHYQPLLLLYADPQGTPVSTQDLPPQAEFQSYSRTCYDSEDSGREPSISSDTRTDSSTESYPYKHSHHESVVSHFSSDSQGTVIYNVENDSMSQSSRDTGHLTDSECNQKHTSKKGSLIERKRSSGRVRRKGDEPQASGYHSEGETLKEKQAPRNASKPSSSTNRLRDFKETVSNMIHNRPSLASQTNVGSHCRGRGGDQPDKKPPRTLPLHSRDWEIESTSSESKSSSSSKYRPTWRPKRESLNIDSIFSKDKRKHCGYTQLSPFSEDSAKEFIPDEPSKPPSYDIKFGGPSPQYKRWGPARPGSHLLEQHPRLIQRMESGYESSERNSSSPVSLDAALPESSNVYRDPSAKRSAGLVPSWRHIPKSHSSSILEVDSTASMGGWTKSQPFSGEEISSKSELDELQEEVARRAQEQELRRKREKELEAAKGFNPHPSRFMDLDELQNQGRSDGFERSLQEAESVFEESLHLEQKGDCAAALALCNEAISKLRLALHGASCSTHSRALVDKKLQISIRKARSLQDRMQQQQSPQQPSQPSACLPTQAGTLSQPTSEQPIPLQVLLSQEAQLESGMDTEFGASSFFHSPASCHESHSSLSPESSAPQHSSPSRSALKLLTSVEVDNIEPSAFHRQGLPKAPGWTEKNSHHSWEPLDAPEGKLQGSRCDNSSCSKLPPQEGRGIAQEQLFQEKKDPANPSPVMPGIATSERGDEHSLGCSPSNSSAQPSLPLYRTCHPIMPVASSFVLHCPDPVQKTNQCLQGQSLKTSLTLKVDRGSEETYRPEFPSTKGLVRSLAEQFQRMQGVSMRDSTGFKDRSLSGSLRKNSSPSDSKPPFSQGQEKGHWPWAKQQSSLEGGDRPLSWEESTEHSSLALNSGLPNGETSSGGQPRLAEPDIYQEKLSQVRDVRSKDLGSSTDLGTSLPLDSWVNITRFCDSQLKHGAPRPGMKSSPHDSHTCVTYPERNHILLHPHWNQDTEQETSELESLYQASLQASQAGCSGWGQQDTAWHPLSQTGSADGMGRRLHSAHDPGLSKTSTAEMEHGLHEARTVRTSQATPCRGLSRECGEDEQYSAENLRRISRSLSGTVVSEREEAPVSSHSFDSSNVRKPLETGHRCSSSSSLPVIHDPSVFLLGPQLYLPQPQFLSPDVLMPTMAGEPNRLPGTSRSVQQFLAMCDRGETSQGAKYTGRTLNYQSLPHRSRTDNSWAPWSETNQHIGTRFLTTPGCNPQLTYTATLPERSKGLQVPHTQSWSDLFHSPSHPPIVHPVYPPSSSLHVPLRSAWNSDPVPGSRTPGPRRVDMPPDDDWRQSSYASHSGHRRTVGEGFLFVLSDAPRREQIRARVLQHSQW

O=C(CCl)N1CCOCCC1c1ccccc1 (stereo not drawn)
inactive: USP42 0.345 | USP46 -0.0581 | USP47 -0.596 | USP48 0.0099 | USP5 0.135 | USP54 0.504 | USP7 -0.526 | USP8 -0.109
